Assay outcomes: PubChem BioAssay, National Center for Advancing Translational Sciences (NCATS)
TRHR agonist – agonists of human TRH receptor | AID 493084 | TRHR cells, calcium flux fluo-8, FDSS agonist mode | 360,000 tested, 0.18% active | activation, % at 2 µM | P34981; also: 0% is about no effect
Target sequence (P34981 whole entry, looked up): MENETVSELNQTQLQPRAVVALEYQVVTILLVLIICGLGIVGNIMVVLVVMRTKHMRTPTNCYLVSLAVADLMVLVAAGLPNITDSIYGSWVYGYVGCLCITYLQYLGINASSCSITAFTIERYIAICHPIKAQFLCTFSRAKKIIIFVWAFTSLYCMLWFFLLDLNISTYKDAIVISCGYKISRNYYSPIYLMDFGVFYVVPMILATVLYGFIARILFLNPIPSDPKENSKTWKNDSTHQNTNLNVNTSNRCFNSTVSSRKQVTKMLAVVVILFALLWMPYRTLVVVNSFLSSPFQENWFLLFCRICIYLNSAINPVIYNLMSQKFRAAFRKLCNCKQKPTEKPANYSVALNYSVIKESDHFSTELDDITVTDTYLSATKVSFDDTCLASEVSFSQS
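Read-out: compound-evoked intracellular calcium rise in TRHR cells, fluo-8 dye, kinetic FDSS fluorescence at 1 s/cycle following a 10-cycle baseline. Cells cultured overnight before dye loading (30 min–1.5 h, RT).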
USP1-UAF1 inh – USP1/UAF1 (human) deubiquitinase inhibition | O94782 | recombinant USP1/UAF1, Ub-Rhodamine cleavage fluorescence | Potency, µM (highest dose often 57.1 µM), without a hit: at the highest dose activity change, negative = inhibition, actives largely listed as inhibitors | 390,000 tested, 0.23% active | AID 743255; active = well fitted inhibition curve with a large enough effect; inconclusive = small, poorly fitted or top-dose-only effect; inactive = no such curve, though single readings can be large or run the other way; also: potency is read from the fitted curve at half-maximal effect; % is scaled to controls: 0 for no effect and ±100 for the full control effect; nearly all actives have a fitted effect of over 60% in size
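USP1/UAF1 complex (1 nM) preincubated 15 min at room temperature with compound, then Ub-Rho substrate (150 nM final) added. Kinetic fluorescence at 480/540 nm over 6 reads at 60 s intervals; 50 mM HEPES pH 7.8, 0.5 mM EDTA, 0.1 mg/ml BSA, 1 mM TCEP, 0.01% Tween-20.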
TRHR PAM – allosteric enhancers of human TRH receptor; P34981; AID 493056; 360,000 tested, 0.66% active; enhancement, % at 2 µM; TRHR cells, fluo-8 calcium fluorescence, EC20 TRH enhancement; in the data active = enhancement above about 30%; also: 0% is about no effect
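Enhancer read-out: after compound pinning and an initial kinetic agonist-mode read, an EC20 of TRH (10 nM final) was injected and fluo-8 calcium signal (Ex 480/Em 530) followed at 1 s/cycle for 100 cycles in TRHR-expressing cells.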
D1 PAM – human D1 dopamine receptor positive modulation. HEK293 TREx D1 cells, calcium flux, dopamine EC20 potentiation. AID 504651. potentiation, % at 10 µM. P21728. 360,000 tested, 0.036% active; in the data active = potentiation above about 30%; also: 0% is about no effect
D1 ag – agonists of human D1 dopamine receptor; P21728; HEK293 T-REx D1 cells, calcium flux, agonist mode; activation, % at 2 µM; 360,000 tested, 1% active; AID 504660; also: 0% is about no effect
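Agonism was scored from calcium flux recorded over 180 s (1 read/s) after pintool compound addition, following a 10-cycle baseline. Cells were inducible force-coupled HEK293 TREx D1, plated overnight at 30 C and loaded with no-wash calcium dye.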
D1 antag – human D1 dopamine receptor antagonism. P21728. HEK293 TREx D1 cells, calcium flux, dopamine EC80; active compounds read low. activity change, negative = inhibition, % at 10 µM. 360,000 tested, 3.2% active; in the data active = activity change below about -30%; also: % is scaled to controls: 0 for no effect and ±100 for the full control effect
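Kinetic fluorescence of a calcium dye serves as the read-out. D1-expressing Hek293 Trex cells, induced overnight at 30 C, are exposed to compound for 180 s before an EC80 dopamine addition, then read 180 s further.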
* hit, by the source's call. Only some compounds are listed: those with a hit (about 4.4% of all), similar ones and a draw of the others. Rule as the data show it, unless noted: active = activation above about 30%; inactive = the rest.

For Cc1ccc(CN2C(=O)CSC2c2ccccc2F)cc1 (configuration not stated) the results were TRHR agonist 0, USP1-UAF1 inh -13%, TRHR PAM -11, D1 PAM -2, D1 ag 0 and D1 antag -22.
`Cc1cccc(N(C)C(=O)CCS(=O)(=O)c2ccc3c(c2)oc(=O)n3C)c1` gave TRHR agonist 1, USP1-UAF1 inh -13%, TRHR PAM 7, D1 PAM -3, D1 ag 2 and D1 antag -5.
Screening CCOc1ccc(S(=O)(=O)NC2CCCCCC2)cc1 returned TRHR agonist -1, USP1-UAF1 inh 1%, TRHR PAM -7, D1 PAM -9, D1 ag 4 and D1 antag -26.
For Cc1c(C)c2cc3c(c(C)c2oc1=O)OCN(CCc1ccccc1)C3 the results were TRHR agonist 23, USP1-UAF1 inh inconclusive, TRHR PAM -6, D1 PAM -2, D1 ag 5 and D1 antag 8.
`CC(=O)[C@@H]1[C@@H]2C(=O)N(C3CCCCC3)C(=O)[C@@H]2C2c3ccccc3C=CN21` (some centres not stated) gave TRHR agonist 4, TRHR PAM -6, D1 PAM -6, D1 ag 5 and D1 antag 0.
For Cc1ccccc1Cn1c(C)c(CNCCCc2ccccc2)c(C(=O)O)c1C the results were TRHR agonist 0, USP1-UAF1 inh -23%, TRHR PAM -1, D1 PAM -2, D1 ag 0 and D1 antag -4.
Cn1nnnc1Sc1ncnc2scc(-c3ccc(C(=O)OC(C)(C)C)cc3)c12 was read as TRHR agonist 0, TRHR PAM 4, D1 PAM 14, D1 ag 5 and D1 antag -6.
`COc1cc(OC)cc(C(=O)Nc2ccc(N3CCOCC3)cc2N2CCOCC2)c1` gave TRHR agonist 0, USP1-UAF1 inh -20%, TRHR PAM -10, D1 PAM -3, D1 ag -1 and D1 antag -52*.
CCc1nn(CCCC(=O)N2CCN(c3cc(Cl)ccc3C)CC2)c(=O)c2cc3occc3n12 was read as TRHR agonist 0, USP1-UAF1 inh -11%, TRHR PAM -5, D1 PAM -1, D1 ag -3 and D1 antag 22.
O=C(Nc1ccc2c(c1)OCO2)c1ccc[n+]([O-])c1 was read as TRHR agonist 0, USP1-UAF1 inh -23%, TRHR PAM -7, D1 PAM 3, D1 ag 0 and D1 antag -39*.
`Cc1cc(C)n(CCc2nc3c4ccccc4n(CC#N)c(=O)n3n2)n1` gave TRHR agonist 0, USP1-UAF1 inh -10%, TRHR PAM 15, D1 PAM -2, D1 ag 1 and D1 antag 1.
Screening Cn1cnc([N+](=O)[O-])c1Oc1ccccc1 returned TRHR agonist 0, USP1-UAF1 inh -13%, TRHR PAM 5, D1 PAM -2, D1 ag 0 and D1 antag 5.
COc1ccc(NC(=O)Cn2nc(C)c3c(C)n(-c4ccccc4)nc3c2=O)cc1OC was read as TRHR agonist 0, USP1-UAF1 inh inconclusive, TRHR PAM 4, D1 PAM -3, D1 ag 1 and D1 antag -20.
For O=C(Cn1c(=O)ccc2cc(S(=O)(=O)N3CCCC3)ccc21)Nc1ccc(Cl)cc1 the results were TRHR agonist 1, USP1-UAF1 inh -20%, TRHR PAM -1, D1 PAM -1, D1 ag 0 and D1 antag 5.
O=C(NCc1ccccn1)c1cc2cc(Br)ccc2oc1=O was read as TRHR agonist 0, USP1-UAF1 inh -8%, TRHR PAM -1, D1 PAM -1, D1 ag 0 and D1 antag -68*.
O=C(Nc1ccncc1)c1ccc(Cl)c(S(=O)(=O)N2CCCCC2)c1 was read as TRHR agonist 0, USP1-UAF1 inh -9%, TRHR PAM 6, D1 PAM -8, D1 ag 18 and D1 antag -39*.
For COc1cc2c(cc1OC)n(CC(=O)c1ccc(F)cc1)c(=O)n1nc(CCn3nc(C)cc3C)nc21 the results were TRHR agonist 0, USP1-UAF1 inh -26%, TRHR PAM 36*, D1 PAM 0, D1 ag 0 and D1 antag 17.
`Cc1ccc(OCC(O)CNC2CCCC2)c(C)c1` (configuration not stated) gave TRHR agonist 0, USP1-UAF1 inh -18%, TRHR PAM -3, D1 PAM -7, D1 ag 11 and D1 antag -22.
`O=C(CNC(=O)c1ccco1)N/N=C/c1cc(Br)ccc1O` gave TRHR agonist -1, USP1-UAF1 inh -10%, TRHR PAM 5, D1 PAM 11, D1 ag 5 and D1 antag 12.
`O=C(N/N=C/c1cc(Cl)cc([N+](=O)[O-])c1O)c1ccccc1NS(=O)(=O)c1cccs1` gave TRHR agonist 1, USP1-UAF1 inh inconclusive, TRHR PAM -2, D1 PAM -3, D1 ag 4 and D1 antag -30*.
`CCCCNc1nc2c(S(=O)(=O)c3ccc(Cl)cc3)nnn2c2ccsc12` gave TRHR agonist 1, USP1-UAF1 inh inconclusive, TRHR PAM -14, D1 PAM -8, D1 ag 0 and D1 antag -51*.
For Cc1cc(/C=N/NC(N)=S)c(C)n1-c1ccc(Cl)cc1 the results were TRHR agonist -1, USP1-UAF1 inh -26%, TRHR PAM 8, D1 PAM -5, D1 ag 5 and D1 antag -52*.
Cc1cccc(Oc2ccc3c(c2)Oc2ccccc2NC3=O)c1 was read as TRHR agonist 1, USP1-UAF1 inh -17%, TRHR PAM -2, D1 PAM -5, D1 ag 0 and D1 antag 1.
Screening COc1ccc(N(CC(=O)N/N=C/c2ccc(-c3ccc([N+](=O)[O-])cc3)o2)S(=O)(=O)c2ccc(C)cc2)cc1Cl returned TRHR agonist 3, USP1-UAF1 inh -18%, TRHR PAM -2, D1 PAM 0, D1 ag 9 and D1 antag 0.
For CC1CCN(CCCn2c(=S)[nH]c3ccccc3c2=O)CC1 the results were TRHR agonist 1, USP1-UAF1 inh -18%, TRHR PAM 6, D1 PAM -13, D1 ag 0 and D1 antag -20.
